From PubChem BioAssay (Tox21)
Records with an inconclusive call do not appear. Where a call stands in place of a potency, no number is given. Unmarked numbers belong to inactive results. The source made the active and inactive calls. Unless noted, calls follow the shape of the dose curve; as a rule, active = well fitted curve in the direction sought with a large enough effect in the repeat runs; inconclusive = weak or mixed curves; inactive = no such curve, though single readings can be large; an effect the other way counts as inactive or inconclusive.

Tests used:
[1] = biological target: Retinoic acid receptor RXR-alpha (Homo sapiens) (UniProt P19793); assay: qHTS assay to identify small molecule agonists of the RXR signaling pathway (AID 1159527; calls by dose curve; also: nearly all actives have a fitted effect of over 35% in size; also: potency is read from the fitted curve at half-maximal effect)
In short: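 16 hr incubation of compound-treated RXR-alpha-UAS-bla HEK 293T cells (2% charcoal-stripped FBS, 37 C) preceded a 2 hr room-temperature LiveBLAzer FRET substrate step and blue/green fluorescence measurement.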

[2] = qHTS assay to identify small molecule agonists of the RXR signaling pathway - cell viability counter screen (AID 1159529);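 also: HEK 293T cells carrying an RXR-alpha UAS beta-lactamase reporter; series mostly up to about 77 µM; nearly all actives have a fitted effect of over 50% in size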
In short: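 In this parallel viability measure, GeneBLAzer RXR-alpha HEK 293T cells (2% charcoal-stripped FBS) were given a 5 hr preincubation, treated with compounds 16 hr at 37 C, and read by CellTiter-Glo luminescence.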

[3] = qHTS assay to identify small molecule antagonists of the retinoid acid receptor (RAR) signaling pathway - cell viability counter screen (AID 1159551); also: nearly all actives have a fitted effect of over 35% in size
In short: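 C3RL4 RARE-luciferase cells, 1,000/well, incubated overnight, then dosed with compound plus 1 uM retinol (final). After 6 hr at 37 C, viability read by CellTiter-Glo ATP luminescence following 30 min at room temperature.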

[4] = qHTS assay to identify small molecule antagonists of the estrogen related receptor (ERR) signaling pathway from Tox21 library - cell viability counter screen (AID 1224834); also: nearly all actives have a fitted effect of over 30% in size
In short: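 ERR reporter cells, 2,000 per well, rested 6 h, then exposed to compound in DMSO for 17.5 hours at 37 C. Viability read as fluorescence after 30 min with CellTiter-Fluor.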

[5] = qHTS assay to identify small molecule agonists of the constitutive androstane receptor (CAR) signaling pathway - cell viability counter screen (AID 1224836); also: series mostly up to about 92 µM; nearly all actives have a fitted effect of over 45% in size
In short: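 Using CellTiter-Fluor, viability of HepG2 cells harbouring hCAR and CYP2B6-2.2kb was measured following 23 h incubation with a 15-concentration compound series plus PK11195 (0.75 uM final).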

[6] = qHTS assay to identify small molecule antagonists of the constitutive androstane receptor (CAR) signaling pathway - cell viability counter screen (AID 1224837); also: series mostly up to about 92 µM; nearly all actives have a fitted effect of over 45% in size
In short: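 HepG2 cells stably carrying hCAR and CYP2B6-2.2kb reporter, stimulated with 50 nM CITCO and compounds at 15 concentrations for 23 h at 37 C. Viability measured by CellTiter-Fluor fluorescence.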

[7] = biological target: Nuclear receptor subfamily 1 group I member 3 (Homo sapiens) (UniProt Q14994); assay: qHTS assay to identify small molecule antagonists of the constitutive androstane receptor (CAR) signaling pathway (AID 1224838); also: nearly all actives have a fitted effect of over 40% in size
In short: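 HepG2 cells stably carrying hCAR and a CYP2B6-2.2kb luciferase reporter, seeded 4 hrs before compound (15 concentrations). Stimulated with 50 nM CITCO for 24 hr at 37 C. ONE-Glo luminescence read after 30 min at room temperature.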

[8] = qHTS assay to identify small molecule antagonists of the estrogen related receptor signaling pathway with the pleiotropic PPARgamma coactivator (PGC) from Tox21 10K library - cell viability counter screen (AID 1224840; active = well fitted cell-killing curve with a large enough effect in the repeat runs, not every such curve was filed as active; also: nearly all actives have a fitted effect of over 40% in size)
In short: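 PGC/ERR cells (2,000/well) plated 6 h, then compound-treated for 17.5 h at 37 C. Viability measured by CellTiter-Fluor fluorescence after 30 min at 37 C, multiplexed with the pathway assay.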

[9] = biological target: Nuclear receptor subfamily 1 group I member 3 (Homo sapiens) (UniProt Q14994); assay: qHTS assay to identify small molecule agonists of the constitutive androstane receptor (CAR) signaling pathway (AID 1224839); also: nearly all actives have a fitted effect of over 15% in size; also: potency is read from the fitted curve at half-maximal effect; as to activation: series mostly up to about 92 µM
In short: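 Double-stable HepG2 cells (hCAR, CYP2B6-2.2kb) seeded 4 h before compound addition. Exposure 24 h with 0.75 uM PK11195 final. Luciferase detected by ONE-Glo.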

[10] = qHTS assay to identify small molecule antagonists of the estrogen related receptor signaling pathway with the pleiotropic PPARgamma coactivator (PGC) from Tox21 10K library (AID 1224841; call rule not given here; also: series mostly up to about 92 µM; actives are mostly falling curves and most rising ones were filed inactive; nearly all actives have a fitted effect of over 50% in size)
In short: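 PGC/ERR cell line, 2,000 cells/well, pre-incubated 6 hours at 37 C, then exposed to compounds for 18 hours at 37 C; luciferase read with One-Glo luminescence after 30 min at room temperature.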

[11] = qHTS assay to identify small molecule agonists of the estrogen related receptor signaling pathway with the pleiotropic PPARgamma coactivator (PGC) from Tox21 10K library (AID 1224842); also: nearly all actives have a fitted effect of over 15% in size
In short: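 PGC/ERR reporter cells (NTP line) were seeded 2,000 per well, rested 6 h at 37 C/5% CO2, then pin-dosed with compounds in DMSO for 18 h at 37 C; luciferase read by One-Glo luminescence after 30 min at room temperature.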

[12] = biological target: Luciferin 4-monooxygenase (Photinus pyralis) (UniProt P08659); assay: qHTS assay to identify small molecule inhibitors of firefly luciferase (AID 1224835); also: nearly all actives have a fitted effect of over 25% in size; also: potency is read from the fitted curve at half-maximal effect
In short: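 Quantitative HTS format; KM concentrations of both substrates. Purified P. pyralis FLuc activity quantified from luminescence images.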

[13] = qHTS assay to identify small molecule antagonists of the retinoic acid receptor (RAR) signaling pathway (AID 1159552; also: nearly all actives have a fitted effect of over 50% in size)
In short: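 C3RL4 RARE-luc cells, overnight plating; retinol 1 uM final added right after compound; 6 hr 37 C; luciferase read at 30 min RT.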

[14] = qHTS assay to identify small molecule agonists of the retinoic acid receptor (RAR) signaling pathway (AID 1159553); also: potency is read from the fitted curve at half-maximal effect
In short: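 C3RL4 RARE-luciferase cells were seeded at 1,000/well and grown overnight at 37 C, then exposed to compounds for 6 hr at 37 C, 5% CO2. Luciferase reagent was added and luminescence was read after 30 min at room temperature.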

[15] = qHTS assay to identify small molecule antagonists of the estrogen related receptor (ERR) signaling pathway - cell viability counter screen (AID 1224818); also: series mostly up to about 46 µM
In short: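 ERR cells, 2,000 per well, compound added after 6 h and incubated 17.5 h at 37 C. Viability read by CellTiter-Fluor fluorescence after a further 30 min at 37 C.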

[16] = qHTS assay to identify small molecule antagonists of the estrogen related receptor signaling pathway with the pleiotropic PPARgamma coactivator (PGC) cell viability counter screen (AID 1224822; also: series mostly up to about 46 µM)
In short: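 PGC/ERR cells rested 6 h, then compound-treated 17.5 h at 37 C. CellTiter-Fluor added for 30 min at 37 C, viability measured by fluorescence intensity.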

Retinoic acid receptor RXR-alpha (Homo sapiens), sequence (P19793 whole entry, looked up): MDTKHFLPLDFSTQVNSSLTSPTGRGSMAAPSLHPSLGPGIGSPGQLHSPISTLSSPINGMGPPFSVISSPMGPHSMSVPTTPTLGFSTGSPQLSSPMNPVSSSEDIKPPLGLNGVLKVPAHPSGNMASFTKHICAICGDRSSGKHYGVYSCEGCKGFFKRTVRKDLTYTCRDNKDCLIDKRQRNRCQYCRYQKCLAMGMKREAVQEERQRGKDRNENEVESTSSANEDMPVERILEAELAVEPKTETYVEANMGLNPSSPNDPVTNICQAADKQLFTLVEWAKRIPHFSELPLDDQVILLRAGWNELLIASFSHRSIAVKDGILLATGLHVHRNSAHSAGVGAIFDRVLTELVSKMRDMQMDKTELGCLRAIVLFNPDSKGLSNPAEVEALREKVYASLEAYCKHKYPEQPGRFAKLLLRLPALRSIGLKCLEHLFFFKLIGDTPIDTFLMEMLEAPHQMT
Nuclear receptor subfamily 1 group I member 3 (Homo sapiens), sequence (Q14994 whole entry, looked up): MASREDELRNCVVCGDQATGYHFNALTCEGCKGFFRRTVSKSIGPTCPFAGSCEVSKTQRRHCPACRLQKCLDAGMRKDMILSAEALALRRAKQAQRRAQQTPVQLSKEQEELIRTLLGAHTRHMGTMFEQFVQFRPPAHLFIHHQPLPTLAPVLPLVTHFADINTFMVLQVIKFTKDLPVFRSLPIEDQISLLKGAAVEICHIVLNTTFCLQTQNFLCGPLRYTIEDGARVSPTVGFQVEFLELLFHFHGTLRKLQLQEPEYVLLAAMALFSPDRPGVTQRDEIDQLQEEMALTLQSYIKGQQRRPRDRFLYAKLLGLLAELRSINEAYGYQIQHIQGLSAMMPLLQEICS
Luciferin 4-monooxygenase (Photinus pyralis), sequence (P08659 whole entry, looked up): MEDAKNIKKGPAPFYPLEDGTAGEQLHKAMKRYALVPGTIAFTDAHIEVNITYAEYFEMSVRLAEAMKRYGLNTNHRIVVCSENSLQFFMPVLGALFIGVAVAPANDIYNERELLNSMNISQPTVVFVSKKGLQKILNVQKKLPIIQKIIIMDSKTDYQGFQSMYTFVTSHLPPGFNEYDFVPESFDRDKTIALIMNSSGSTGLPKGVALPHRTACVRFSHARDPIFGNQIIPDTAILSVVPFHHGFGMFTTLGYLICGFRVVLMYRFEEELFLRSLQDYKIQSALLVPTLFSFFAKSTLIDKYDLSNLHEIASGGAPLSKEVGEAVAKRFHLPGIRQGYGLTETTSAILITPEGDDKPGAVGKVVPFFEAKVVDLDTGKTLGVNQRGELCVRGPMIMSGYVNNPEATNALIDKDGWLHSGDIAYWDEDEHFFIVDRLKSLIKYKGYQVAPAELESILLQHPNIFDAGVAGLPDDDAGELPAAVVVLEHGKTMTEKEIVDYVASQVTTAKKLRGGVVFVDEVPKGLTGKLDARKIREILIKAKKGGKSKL

For `CCCc1ccc(N)cc1`, the Potency [1] was “inactive”, the Potency [2] was “inactive” and the outcome [3] was “inactive”. The Potency [4] was “inactive”, the outcome [5] was “inactive” and the outcome [6] was “inactive”. The Potency [7] was “inactive” and the outcome [8] was “inactive”.
Work on `FC(F)(F)C(F)(F)C(F)(F)C(F)(F)C(F)(F)C(F)(F)C(F)(F)C(F)(F)C(F)(F)C(F)(F)F` yielded an activation [1] of 2.2% [at 6.98 µM], an activity change, negative = cytotoxicity [2] of 1.03% [at 6.97 µM] and an activity change, negative = cytotoxicity [3] of 5.5% [at 8.39 µM]. The viability change, negative = cytotoxic [4] was 3.38% [at 8.39 µM], the viability change, negative = cytotoxic [5] was 1.23% [at 8.39 µM] and the activity change, negative = cytotoxicity [6] was 0.303% [at 8.39 µM]. For the same compound, the activity, negative = inhibition [7] was 41.9% [at 8.39 µM] and the viability change, negative = cytotoxic [8] was -2.77% [at 8.39 µM].
For `CC1CCN(CCCC(=O)c2ccc(F)cc2)CC1`, the Potency [1] was “inactive”, the Potency [2] was “inactive” and the outcome [3] was “inactive”. For the same compound, the Potency [4] was “inactive”, the outcome [5] was “inactive” and the outcome [6] was “inactive”. The Potency [7] was “inactive”, the Potency [9] was “inactive” and the outcome [8] was “inactive”. For the same compound, the Potency [10] was “inactive” and the Potency [11] was “inactive”.
In the case of `CC(C)COC(=O)c1ccccc1O`, the Potency [1] is reported as “inactive”, the Potency [2] is reported as “inactive” and the outcome [3] is reported as “inactive”. For the same compound, the Potency [4] was “inactive”, the Potency [12] was “inactive” and the outcome [5] was “inactive”. For the same compound, the Potency [7] was “inactive” and the outcome [8] was “inactive”.
For `CCC(C(=O)NC(N)=O)c1ccccc1` (stereo unspecified), the Potency [1] was “inactive”, the Potency [2] was “inactive” and the outcome [3] was “inactive”. The Potency [4] was “inactive”, the Potency [12] was “inactive” and the outcome [5] was “inactive”. The outcome [6] was “inactive”, the outcome [8] was “inactive” and the Potency [10] was “inactive”. For the same compound, the Potency [11] was “inactive”.
In the case of `CC(=O)OC(C)(C)C`, the Potency [1] is reported as “inactive”, the Potency [2] is reported as “inactive” and the outcome [3] is reported as “inactive”. The Potency [4] was “inactive”, the Potency [12] was “inactive” and the outcome [5] was “inactive”. For the same compound, the outcome [8] was “inactive”, the Potency [10] was “inactive” and the Potency [11] was “inactive”.
With `Fc1ccccc1-c1ccccc1` the Potency [1] was “inactive”, the Potency [2] was “inactive” and the outcome [3] was “inactive”. For the same compound, the Potency [4] was “inactive”, the outcome [5] was “inactive” and the outcome [6] was “inactive”. The Potency [7] was “inactive”, the Potency [9] was “inactive” and the outcome [8] was “inactive”.
For `C#CC(O)CCCCC` (stereo unspecified), the Potency [1] was “inactive”, the Potency [2] was “inactive” and the outcome [3] was “inactive”. The Potency [4] was “inactive”, the Potency [12] was “inactive” and the outcome [5] was “inactive”. The Potency [7] was “inactive”, the Potency [9] was “inactive” and the outcome [8] was “inactive”.
With `Cc1cc(C)cc(OCC2CNC(=O)O2)c1` (stereo unspecified) the Potency [1] was “inactive”, the Potency [2] was “inactive” and the outcome [3] was “inactive”. The Potency [4] was “inactive”, the Potency [12] was “inactive” and the outcome [5] was “inactive”. The outcome [8] was “inactive”.
For `CCCCCCCCCCCl`, the Potency [1] was “inactive”, the Potency [2] was “inactive” and the outcome [3] was “inactive”. For the same compound, the Potency [4] was “inactive”, the Potency [12] was “inactive” and the outcome [5] was “inactive”. For the same compound, the outcome [6] was “inactive”, the outcome [8] was “inactive” and the Potency [10] was “inactive”. The Potency [11] was “inactive”.
`Cn1ccc2cc3c(cc21)CCN3C(=O)Nc1cccnc1` showed an activation [1] of 14.3% [at 15.8 µM], an activity change, negative = cytotoxicity [3] of -1.31% [at 19 µM] and an activity, negative = inhibition [13] of 169% [at 19 µM]. For the same compound, the Potency [14] was 2.31 µM (active), the outcome [15] was “inactive” and the outcome [16] was “inactive”. The Potency [12] was 3.79 µM (active), the viability change, negative = cytotoxic [5] was -0.1% [at 19 µM] and the activity change, negative = cytotoxicity [6] was -15.3% [at 19 µM]. For the same compound, the activity, negative = inhibition [7] was 213% [at 19 µM], the Potency [9] was 1.64 µM (active) and the viability change, negative = cytotoxic [8] was -15.1% [at 19 µM].
`NC(=S)Nc1cccc2ccccc12` showed an activation [1] of 6.32% [at 6.98 µM], an activity change, negative = cytotoxicity [2] of -0.564% [at 6.97 µM] and an activity change, negative = cytotoxicity [3] of 3.14% [at 8.39 µM]. For the same compound, the viability change, negative = cytotoxic [4] was 1.64% [at 8.39 µM], the viability change, negative = cytotoxic [5] was -0.893% [at 8.39 µM] and the activity, negative = inhibition [7] was 3.74% [at 8.39 µM]. The viability change, negative = cytotoxic [8] was 3.04% [at 8.39 µM].
`C=C(C)C(=O)OCCCCCCCCCCCCCCCCCC` showed an activation [1] of 6.68% [at 15.8 µM], an activity change, negative = cytotoxicity [2] of 15.1% [at 15.8 µM] and an activity change, negative = cytotoxicity [3] of -0.339% [at 19 µM]. For the same compound, the viability change, negative = cytotoxic [5] was 1.14% [at 19 µM], the activity change, negative = cytotoxicity [6] was 4.26% [at 19 µM] and the viability change, negative = cytotoxic [8] was 1.61% [at 19 µM].
For `CC(C)c1cccc(O)c1`, the Potency [1] was “inactive”, the Potency [2] was “inactive” and the outcome [3] was “inactive”. The Potency [4] was “inactive”, the outcome [5] was “inactive” and the outcome [8] was “inactive”. The Potency [10] was “inactive” and the Potency [11] was “inactive”.
For `CSc1ccc(C=O)cc1`, the Potency [1] was “inactive”, the Potency [2] was “inactive” and the Potency [13] was “inactive”. For the same compound, the Potency [12] was “inactive”, the outcome [5] was “inactive” and the outcome [6] was “inactive”. The outcome [8] was “inactive”.
In the case of `CCN1CCCC1CNC(=O)c1cc(S(N)(=O)=O)ccc1OC` (stereo unspecified), the Potency [1] is reported as 43.6 µM (active), the outcome [3] is reported as “inactive” and the Potency [13] is reported as “inactive”. For the same compound, the Potency [14] was “inactive”, the outcome [15] was “inactive” and the outcome [16] was “inactive”. The outcome [5] was “inactive”, the outcome [6] was “inactive” and the Potency [9] was “inactive”. The outcome [8] was “inactive”.
In the case of `O=Cc1ccccc1[N+](=O)[O-]`, the Potency [1] is reported as “inactive”, the Potency [2] is reported as “inactive” and the outcome [3] is reported as “inactive”. The Potency [4] was “inactive”, the outcome [5] was “inactive” and the outcome [6] was “inactive”. For the same compound, the outcome [8] was “inactive”, the Potency [10] was “inactive” and the Potency [11] was “inactive”.
For `CCN1CCCC(OC(=O)C(c2ccccc2)c2ccccc2)C1` (stereo unspecified), the Potency [1] was “inactive”, the Potency [2] was “inactive” and the outcome [3] was “inactive”. For the same compound, the Potency [12] was “inactive”, the outcome [5] was “inactive” and the outcome [6] was “inactive”. The Potency [7] was “inactive”, the Potency [9] was “inactive” and the outcome [8] was “inactive”.
In the case of `Nc1ccn(C2CO[C@H](CO)O2)c(=O)n1` (stereo partly specified), the Potency [1] is reported as “inactive”, the Potency [2] is reported as “inactive” and the outcome [3] is reported as “inactive”. The Potency [4] was “inactive”, the outcome [5] was “inactive” and the outcome [6] was “inactive”. The outcome [8] was “inactive”, the Potency [10] was “inactive” and the Potency [11] was “inactive”.
